One may read the inhibition as the relative decrease from the control value, in per cent.

The text below walks through data of PubChem BioAssay.

Unmarked numbers belong to inactive results. How the calls were made is not given here.

The target in the test is Pantothenate synthetase (Mycobacterium tuberculosis (strain ATCC 25618 / H37Rv)) (UniProt P9WIL5). Nature of the test: Recombinant Mtb pantothenate synthetase (PanC) inhibitors, coupled enzyme, confirmatory (AID 375).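 Further: 0% = full reaction with vehicle and 100% = no enzyme background.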 Conditions: coupled enzyme assay; at 10 µM, stronger effect = higher value.
Pantothenate synthetase (Mycobacterium tuberculosis (strain ATCC 25618 / H37Rv)), sequence (P9WIL5 whole entry, looked up): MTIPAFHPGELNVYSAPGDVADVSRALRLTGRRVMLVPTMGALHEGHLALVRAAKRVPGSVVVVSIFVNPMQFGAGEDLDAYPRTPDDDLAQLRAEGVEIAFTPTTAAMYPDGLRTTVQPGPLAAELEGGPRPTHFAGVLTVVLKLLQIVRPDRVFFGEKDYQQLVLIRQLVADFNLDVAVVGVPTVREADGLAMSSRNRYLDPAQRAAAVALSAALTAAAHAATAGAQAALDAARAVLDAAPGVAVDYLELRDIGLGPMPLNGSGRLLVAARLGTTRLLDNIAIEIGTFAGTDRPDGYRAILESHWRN
As to `CCCOc1cccc(NC(=O)c2c(-c3ccccc3)noc2C)c1`, the inhibition was 0%.
In the case of `O=C1COc2ccc(C(=O)NCc3ccco3)cc2N1` it was 0%.
In the case of `CCc1nc(N)c(C#N)c(-c2ccncc2)c1C`, the inhibition is 0%.
Under `Cc1cc(C)c(C#N)c(SCc2[nH]nc3c2C(c2ccccc2)C(C#N)=C(N)O3)n1` (stereo not given) stands 0%.
For the compound `COc1ccc(OCCC(=O)NCc2ccccc2)cc1`, the inhibition was 0%.
In the case of `Cc1cc(C)n(CC(=O)n2c3c(c4ccccc42)CCCC3)n1` it was 2%; in that of `Cc1noc(C)c1S(=O)(=O)Nc1c(C)n(C)n(-c2ccccc2)c1=O`, 5%; in that of `CCN1CCN(CCNC(=O)c2cn(C(C)c3ccccc3F)nn2)CC1` (stereo not given), 0%.
On to `Brc1ccc(C2=Nn3c(nnc3-c3ccncc3)SC2)cc1`, for which the inhibition is 0%.
Under `COC(=O)c1cccc(NC(=O)C2COc3ccccc3O2)c1C` (stereo not given) stands 0%; under `Cc1ccccc1-c1nc(Cc2ccccc2)no1`, 1%; under `Cc1ccc(CSC2=NCCN2C(=O)c2ccco2)cc1`, 0%.
As to `Nc1nnc(-c2ccccc2)c(-c2ccccc2)n1`, the inhibition is 0%.
Regarding `Cc1cccc(C2CC(c3ccc(Cl)cc3)Nc3nc(N)nn32)c1` (stereo not given), the inhibition is 0%.
Under `COC(=O)C1=C(N)Oc2cc(C)n(Cc3ccncc3)c(=O)c2C1c1cccnc1` (stereo not given) stands 0%.
For `Cc1csc2ncc(C(=O)N3CCc4ccccc43)c(=O)n12`, the inhibition is 6%.
Under `CCC(=O)N1C(=O)CCN(C(C)=O)c2ccccc21` stands 0%; under `CC(C)OC(=O)CSc1nnc(-c2ccc(C(C)(C)C)cc2)n1N`, 0%; under `Cc1cc(N2C(=O)CC(N3CCN(c4ccc(C(=O)c5cccs5)cc4)CC3)C2=O)no1` (stereo not given), 0%.
Under `CCCOC(=O)c1ccc(-c2c(C)noc2-c2ccc(OC)cc2O)o1` stands 0%.
Under `CC(C)(C)NC(=O)C(c1ccco1)N(C(=O)Cn1nnc(-c2ccc(F)cc2)n1)c1ccccc1F` (stereo not given) stands 5%.
For `Cc1csc(NC(=O)CCn2c(=O)oc3ccccc32)n1`, the inhibition is 1%.
Under `CCn1c(=N)n(CC(O)COc2cccc(C)c2)c2ccccc21` (stereo not given) stands 4%; under `CC(=O)NS(=O)(=O)c1ccc(N)cc1`, 2%.
Under `Cn1cc(C(=O)c2ccc(F)cc2)cc1-c1nc2ccccc2n1C` stands 6%; under `c1ccc(-c2cc(N3CCCCC3)ncn2)cc1`, 0%; under `Cn1c(=O)c(=O)n(C)c2cc(S(=O)(=O)N3CCCCC3)ccc21`, 14%.
Turning to `COc1ccccc1N1CCN(C(=O)CCNS(=O)(=O)c2ccc3c(c2)CCC(=O)N3)CC1`, the inhibition was 0%.
On to `CCn1cc(C(=O)O)c(=O)c2cc(F)c(N3CCN(C(=O)Nc4ccccc4)CC3)cc21`, for which the inhibition was 1%.
As for `COCCn1c(SCC(=O)c2ccccc2)nc2c(c1=O)SC(C)C2` (stereo not given), the inhibition was 0%.
For the compound `CCC(C(=O)O)n1c(C(F)(F)F)nc2ccccc21` (stereo not given), the inhibition was 4%.
Under `CCN(CC)Cc1c(C(=O)OC)nnn1-c1nonc1N` stands 0%; under `CCN1C(=O)CC(C(=O)Nc2ccc(F)cc2)SC1=Nc1ccc2c(c1)OCO2` (stereo not given), 6%; under `CC(=O)c1cc(-c2ccc(F)cc2)n(CCC(=O)Nc2cc(C)[nH]n2)c1C`, 4%.
As to `CC1CCCC(NC(=O)CSc2ncccc2C(=O)O)C1C` (stereo not given), the inhibition was 0%.
In the case of `O=C(Cn1ncc2c1-c1ccccc1OC2)Nc1ccc(Cl)cn1` it was 6%; in that of `COc1ccccc1CC(=O)NCC1CCCO1` (stereo not given), 0%; in that of `CCc1cc2c(=O)c(-c3nc4ccccc4[nH]3)coc2cc1OC(=O)N1CCOCC1`, 7%.
Turning to `CC(NC(=O)c1ccc2c(c1)OCO2)C(c1cccs1)N1CCOCC1` (stereo not given), the inhibition was 9%.
In the case of `O=C(NO)c1ccccc1O` it was 0%.
